From PubChem BioAssay
The full list was thinned out, with hits kept by preference.
p53null 39C tox: qHTS Screen for Compounds that Selectively Target Cancer Cells with p53 Mutations: Cytotoxicity of p53 Null Cells at the Nonpermissive Temperature. H1299 p53-null (neo) cells, 39C, ATPlite viability, 24 h. Potency, µM (top dose mostly 46.1 µM), most hits filed as cytotoxic. actives 0.97% (n = 55,000). AID 904, 2007; note: nearly all actives have a fitted effect of over 50% in size
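H1299 lung cancer cells, p53-null (H1299-neo) or expressing p53 A138V (H1299-p53A138V), were plated overnight at 37C, then exposed to compounds at up to 46 uM for 24 hr at 39C. Viability was read by ATP-based luminescence.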
p53null 32C kill: qHTS Screen for Compounds that Selectively Target Cancer Cells with p53 Mutations: Cytotoxicity of p53 Null Cells at the Permissive Temperature; AID 903, 2007; actives 0.62% (n = 55,000); H1299-neo p53 null cells, ATP luminescence, 24 h, 32C; Potency, µM (titrated, usually from 46.1 µM), most hits filed as cytotoxic; note: nearly all actives have a fitted effect of over 55% in size
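H1299-neo, 600 cells/well; overnight 37C; cpd up to 46 uM, 24 h at 32C; ATPlite luminescence after 20 min RT; normalized to DMSO (0%) and tamoxifen 100 uM (100% kill); Hill-fit AC50.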
NTMT1 inh: Primary qHTS for Inhibitors of N-terminal methyltransferase 1 (NTMT1): MTaseGlo Assay; Potency, µM (highest dose often 114 µM), most hits filed as inhibitors; actives 2.5% (n = 59,000); NTMT1 MTase-Glo SAH luminescence, purified enzyme; N-terminal Xaa-Pro-Lys N-methyltransferase 1 (Homo sapiens), Q9BV86; AID 1645870, 2021; note: nearly all actives have a fitted effect of over 65% in size
OvCa metastasis: Primary qHTS assay for Inhibitors of ovarian cancer metastasis using an organotypic tumor microenvironment (TME) model | actives 0.1% (n = 46,000) | SKOV3ip1-GFP adhesion/invasion on 3D omental model, fluorescence | Potency, µM (top dose mostly 45.8 µM), actives largely listed as inhibitors | AID 1963576, 2024; note: nearly all actives have a fitted effect of over 65% in size
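qHTS, 4-pt dose (0.36-46 umol/L); SKOV3ip1-GFP, 1,200 cells/well, no FBS; primary omental fibroblast/mesothelial co-culture 48 h pre-grown; 2 h RT + 16 h 37 C; PBS wash, 4% PFA; GFP count 488/509 nm.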
FH mod: Identification of activators of human fumarate hydratase by quantitative high-throughput screening; Fumarate hydratase, mitochondrial (Homo sapiens), P07954; FH coupled MDH/diaphorase resazurin fluorescence, 15 min; Potency, µM (top dose mostly 79.9 µM), most hits filed as inhibitors; actives 0.22% (n = 54,000); note: the screen sought activators but most active calls are inhibition curves; nearly all actives have a fitted effect of over 45% in size
Target sequence (P07954 whole entry, looked up): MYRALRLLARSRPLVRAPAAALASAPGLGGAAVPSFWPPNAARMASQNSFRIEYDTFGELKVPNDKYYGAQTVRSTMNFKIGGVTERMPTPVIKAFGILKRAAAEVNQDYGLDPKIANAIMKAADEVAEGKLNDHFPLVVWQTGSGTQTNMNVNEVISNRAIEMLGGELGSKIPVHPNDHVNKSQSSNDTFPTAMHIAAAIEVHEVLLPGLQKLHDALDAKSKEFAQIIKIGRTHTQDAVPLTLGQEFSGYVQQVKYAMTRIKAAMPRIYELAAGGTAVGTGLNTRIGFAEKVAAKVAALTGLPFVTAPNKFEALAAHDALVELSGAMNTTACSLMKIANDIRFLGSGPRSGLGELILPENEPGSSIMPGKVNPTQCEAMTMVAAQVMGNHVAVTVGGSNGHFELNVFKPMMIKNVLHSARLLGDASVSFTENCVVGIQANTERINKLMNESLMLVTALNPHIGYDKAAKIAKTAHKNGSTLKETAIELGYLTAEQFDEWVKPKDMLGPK
Numbers stand for hits; - = inactive; ? = inconclusive; . = no result shown; ! = not active in a repeat. Calls come from the whole dose curve; as a rule, active = well fitted curve in the direction sought with a large enough effect; inconclusive = small, poorly fitted or top-dose-only effect, or another doubt; inactive = no such curve, though single readings can be large; an effect the other way counts as inactive or inconclusive.

SMILES | p53null 39C tox | p53null 32C kill | NTMT1 inh | OvCa metastasis | FH mod
CC(C)(C)C1CCc2oc3ccc(NS(=O)(=O)c4cc(Cl)ccc4Cl)cc3c2C1 (centres undefined) | - | - | - | ? | -
CCc1ccccc1NC(=O)Cn1nc(C(F)(F)F)c2c1CCC2 | - | - | - | - | -
Cc1cc(S(=O)(=O)Nc2ccc3oc4c(c3c2)CCCC4)ccc1Cl | 17.8µM | ? | - | - | ?
Cc1ccc(Cn2c(-c3ccccc3)nc3ccccc32)cc1 | ? | - | - | - | -
CCCCN1C(C(=O)c2ccccc2)=C(OC(=O)CC)c2ccccc2S1(=O)=O | ? | 12.6µM | - | - | -
O=C(Nc1ccccn1)c1cc2ccccc2o1 | 5µM | 4µM | . | . | .
Cc1cccc(Nc2nnc(-c3ccc(C)c(S(=O)(=O)N4CCN(C)CC4)c3)c3ccccc23)c1 | 10µM | - | - | - | -
COc1ccc(NC(=O)CSc2nnc(NC(=O)NC3CCCCC3)s2)cc1OC | 11µM | 13µM | - | - | -
C[C@H](NCc1ccc2c(c1)nc(NC(=O)c1ccc(-c3cn[nH]c3)s1)n2CCc1ccccc1)C(C)(C)C | . | . | - | 18.7µM | -
COc1cc(OC)c(NS(=O)(=O)c2c(C)nc3sc(C)cn3c2=O)cc1Cl | 20µM | - | - | - | -
CCCCOc1cccc(C(=O)N(Cc2ccc(C)o2)c2ccccn2)c1 | - | - | - | - | -
COc1cc(O)c(C(CC(=O)N2CCCCC2)c2ccc(C)cc2)c(OC)c1 (centres undefined) | . | . | - | . | .
NCCc1ccc(O)c(O)c1 | . | . | 32µM! | - | ?
COc1ccc(-c2nc3ccccc3n2Cc2ccc(Cl)cc2)cc1 | 4µM | - | - | - | -
CCCCCCCCCCCCCCCC[N+](C)(C)CCN(Cc1ccc(OC)cc1)c1ncccn1 | . | . | 25µM | . | -
CC(=O)[C@]1(N)Cc2c(O)c3c(c(O)c2[C@@H](O[C@H]2C[C@H](O)[C@H](O)CO2)C1)C(=O)c1ccccc1C3=O | . | . | - | . | .
CCOC(=O)/C(C#N)=C/c1ccc(-c2ccc(Br)cc2)o1 | - | - | . | - | .
O=C1NC(=O)/C(=C/c2ccc3c(c2)OCO3)S1 | . | . | - | . | 31.6µM
Cc1ccc(NC(=O)Nc2nnc(Sc3ncnc4cc(OCCCN5CCOCC5)ccc34)s2)cc1 | . | . | - | . | -
FC(F)(F)c1ccccc1-c1nc(NCc2cccc(Cl)c2)c2ccccc2n1 | . | . | - | . | .
Cc1cc(-c2nnc3n2CCCCC3)c(C)n1-c1ccncc1 | . | . | - | . | .
CC(=O)N1CCN(c2ccc(NC(=O)Cc3cnc(-c4ccnc(F)c4)c(C)c3)nc2)CC1 | . | . | - | . | .
CCOC(=O)c1c(C)oc2c(Cl)cc(NS(=O)(=O)c3ccc(Cl)c(C)c3)cc12 | 5.01µM | - | - | ? | ?
O=S(=O)(NCCc1csc(-c2ccc(F)cc2)n1)c1ccc(F)cc1F | - | - | - | - | -
CCC[C@H](NC(=O)[C@@H]1[C@H]2CCC[C@H]2CN1C(=O)[C@@H](NC(=O)[C@@H](NC(=O)c1cnccn1)C1CCCCC1)C(C)(C)C)C(=O)C(=O)NC1CC1 | . | . | 45µM | . | .
Cc1ccc(S(=O)(=O)Nc2cnccc2C(=O)Nc2nc(-c3ccccc3F)cs2)cc1 | . | . | - | . | .
CCN(CC)Cc1cccc(/C=C/c2nc3ccc(F)cc3c(=O)n2-c2ccccc2Cl)n1 | . | . | - | . | -
CC(=O)c1ccc(NC(=O)CSc2nnc(NC(=O)NC3CCCCC3)s2)cc1 | 7.9µM | 6.3µM | - | - | -
